Experimental data reported in PubChem BioAssay AID1851 (National Center for Advancing Translational Sciences (NCATS), 2009).
The campaign covered roughly 16,000 compounds. About 4,000 (25%) were called active. About 26% were inconclusive and are not listed. Not all results are given here. Values without a mark were called inactive. Calls follow the shape of the dose curve; as a rule, active = well fitted curve in the direction sought with a large enough effect; inconclusive = small, poorly fitted or top-dose-only effect, or effect the other way; inactive = no such curve, though single readings can be large or run the other way.

target: Cytochrome P450 2C9 (Homo sapiens) (UniProt P11712); assay: Cytochrome panel assay with activity outcomes; conditions: recombinant CYP, pro-luciferin dealkylation, luminescence, p450-cyp2c9; series mostly up to 57.1 µM; activity, negative = inhibition: at the top concentration
% is scaled to controls: 0 for no effect and ±100 for the full control effect.

Sequence of Cytochrome P450 2C9 (Homo sapiens) (P11712 whole entry, looked up): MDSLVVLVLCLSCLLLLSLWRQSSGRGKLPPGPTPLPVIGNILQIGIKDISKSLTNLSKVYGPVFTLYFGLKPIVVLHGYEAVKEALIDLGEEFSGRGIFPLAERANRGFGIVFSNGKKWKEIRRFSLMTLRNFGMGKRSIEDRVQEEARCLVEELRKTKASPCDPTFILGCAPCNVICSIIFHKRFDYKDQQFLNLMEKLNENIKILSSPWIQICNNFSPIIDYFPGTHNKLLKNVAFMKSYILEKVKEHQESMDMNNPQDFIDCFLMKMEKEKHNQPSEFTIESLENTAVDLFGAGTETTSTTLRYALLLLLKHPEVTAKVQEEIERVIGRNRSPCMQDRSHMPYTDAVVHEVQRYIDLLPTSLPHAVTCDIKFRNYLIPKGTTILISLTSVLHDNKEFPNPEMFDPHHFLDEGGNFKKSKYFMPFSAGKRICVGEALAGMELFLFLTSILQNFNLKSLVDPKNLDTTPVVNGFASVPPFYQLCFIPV

| SMILES | activity, negative = inhibition | AC50 |
| --- | --- | --- |
| C#CCCCO/N=C1/C[C@@H](O)[C@@H](O)[C@@H]2[C@@H]3C(=O)N(CC)C(=O)[C@H]3CC[C@@H]12 | 0.179% [at 11.4 µM] | – |
| COCc1cc(=O)[nH]c2cc(NC(=O)C(F)(F)F)c(C)cc12 | 10.5% | – |
| CC(=O)NCCNc1ncncc1-c1ccc(N(C)C)cc1 | -1.01% [at 2.29 µM] | – |
| COC(Cc1nnc(SC)n1-c1ccccc1)OC | -7.18% | – |
| NC(=O)[C@@H]1CCCN1Cc1ccc2c(c1)OCO2 | -2.9% [at 11.4 µM] | – |
| CC(=O)NCCNc1cc(-c2ccccc2CN(C)C)ncn1 | 10% [at 2.29 µM] | – |
| CC[C@H](NC(=O)c1c(C)c(-c2ccccc2)nc2ccccc12)c1ccccc1 | -5.92% | – |
| Cc1ccc(S(=O)(=O)c2cc(C#N)c(=O)[nH]c2N)cc1 | – | 11.2 µM (active) |
| CCOCCCN1CC(C(=O)NCCc2ccc(C)cc2)CC1=O (stereo unspecified) | – | 8.91 µM (active) |
| Cc1cc(C)c(-c2cc([C@H](C)O/N=C3/[C@H]4OC4[C@@H](O)[C@H]4[C@H]3CCn3c(=O)n(-c5ccccc5)c(=O)n34)on2)c(C)c1 (stereo partly specified) | -29.1% [at 11.4 µM] | – |
| CC(C)(CN)CN | 2.97% [at 11.4 µM] | – |
| COc1cccc2c1OC1(C)CC2/C(=C(\C)O)C(=O)N1 (stereo unspecified) | 0.172% | – |
| O=C(CCCN1CCC(O)(c2ccc(Br)cc2)CC1)c1ccc(F)cc1 | 26.6% [at 25.6 µM] | – |
| CC(C)(C)C(=O)Nc1cccc(-c2nc3ccccc3c(=O)o2)c1 | – | 12.6 µM (active) |
| COCCCCC(=NOCCN)c1ccc(C(F)(F)F)cc1 | – | 3.98 µM (active) |
| CO/N=C/c1ccc(N2CCN(C(=O)c3ccc(Cl)cc3Cl)CC2)c([N+](=O)[O-])c1 | – | 7.94 µM (active) |
| C=CCSc1nc2c(sc3nc(C)cc(C)c32)c(=O)[nH]1 | – | 7.94 µM (active) |
| Cc1cc(C(=O)N/N=C/c2cccc(OC(=O)c3ccco3)c2)n[nH]1 | – | 11.2 µM (active) |
| Cc1ccc(S(=O)(=O)CC#CCOC(=O)c2ccc([N+](=O)[O-])cc2)cc1 | – | 5.62 µM (active) |
| CN(C)C(=O)c1ccc(-c2nccc(NCc3cccs3)n2)cc1 | 10.6% [at 2.29 µM] | – |
| O=C(c1cnc(N2CCN(c3ncccn3)CC2)c2ccccc12)N1CCN(c2ccccn2)CC1 | – | 3.55 µM (active) |
| COC(=O)C/C=C\[C@@H](C)[C@@H](/C=N\O[C@@H](C)c1cn([C@H](CO)Cc2ccccc2)nn1)NS(=O)(=O)c1ccc(C)cc1 | -29.2% [at 11.4 µM] | – |
| O=C(c1cccc(F)c1)N1CCC2(CCN(Cc3ccncc3)CC2)CC1 | – | 2.51 µM (active) |

| SMILES | activity, negative = inhibition | AC50 |
| --- | --- | --- |
| CC(C)OC(=O)c1nnn(-c2nonc2N)c1CSc1ccccn1 | – | 1.58 µM (active) |
| CC(=O)NC1=NC(=O)C(C)S1 (stereo unspecified) | -14.5% | – |
| C/C(=N\NC(=O)CC1N=C(Cc2ccccc2)NNC1=O)c1ccc(Cl)cc1Cl (stereo unspecified) | -30% | – |
| O=c1cc(-c2ccccc2)oc2cc(O)c(O)c(O)c12 | 3.94% | – |
| O=C(O)[C@H](Cc1c[nH]c2ccccc12)N1C(=O)c2ccccc2C1=O | 6.23% [at 11.4 µM] | – |
| CON1C(=O)C(=O)N(OC)C(C)(C)C1C (stereo unspecified) | -9% | – |
| CCc1cccc(CC)c1NC(=O)CN(CC(=O)O)CC(=O)O | – | inactive |
| CC(C)NC(=O)N1CCC2(CC1)CCN(S(C)(=O)=O)CC2 | 9.5% | – |
| CC(C)NC(=O)N1CC2(CCN(C(=O)c3ccncc3)CC2)C1 | -25.4% | – |
| COc1cc(OC)cc(C(=O)Nn2cc(C(=O)N3CCN(C)CC3)c3ccccc3c2=O)c1 | – | 11.2 µM (active) |
| CC(C)C[C@H](NC(=O)[C@@H]1O[C@H]1C(=O)O)C(=O)NCCCCN=C(N)N | 21.6% | – |
| O=C(O)c1cc(C(=O)O)nc(C(=O)O)c1 | 13.5% [at 11.4 µM] | – |
| CO[C@@H]1COC(=O)C/C=C\[C@H](C)COC(=O)[C@H](Cc2ccccc2)NC(=O)C/C=C\[C@H]1C | -22.5% [at 11.4 µM] | – |
| FC(F)(F)c1ccccc1-c1ccc2ncnc(N3CCOCC3)c2c1 | -28.6% [at 2.29 µM] | – |
| O=C(Nc1cccc(-c2nc3ncccc3o2)c1)c1sc2cc(Cl)ccc2c1Cl | -23% | – |
| Cc1n[nH]c(C)c1S(=O)(=O)N1CCC(C(=O)O)CC1 | -2.96% | – |
| [O-][N+]1(CC[N+]2([O-])CCCCC2)CCCCC1 | -6.33% [at 11.4 µM] | – |
| CCOC(=O)C1CCCN(c2ncnc3c2cnn3-c2cccc(C)c2)C1 (stereo unspecified) | – | 12.6 µM (active) |
| CCOC(=O)N1CCC(NC(=O)CSCc2cnn(-c3ccccc3)c2-n2cccc2)CC1 | – | 4.47 µM (active) |
| Cc1nnc(-c2cnn(-c3ccccc3)c2N)n1Cc1ccncc1 | – | 14.1 µM (active) |
| COc1ccc(C(=O)N2CCC3(CC2)CN(C(=O)Nc2ccccc2)C3)cc1 | 0.0177% | – |
| COc1ccccc1CN1CC2(CCN(C(=O)c3ccncc3)CC2)C1 | 2.75% | – |
| CN(C)Cc1ccccc1-c1cc(NCc2cccs2)ncn1 | 12.8% [at 2.29 µM] | – |

| SMILES | activity, negative = inhibition | AC50 |
| --- | --- | --- |
| CN(C)Cc1ccccc1-c1cc(N(C)Cc2ccco2)ncn1 | -3.1% [at 2.29 µM] | – |
| Clc1ccccc1CSc1nnc(-c2ccncc2)o1 | – | 0.447 µM (active) |
| CS(=O)(=O)Nc1cccc(-c2cncnc2NCc2cccnc2)c1 | -3.43% [at 2.29 µM] | – |
| Cc1ccc(C(CC(N)=O)c2ccco2)cc1 (stereo unspecified) | -7.64% | – |
| CCC(=O)Nc1nnc(C(C)(C)C)s1 | -24.6% | – |
| NC(N)=NC[C@@H]1CCCCCCN1 | 3.41% [at 11.4 µM] | – |
| O=C(O)c1ccccc1C(=O)NCc1ccc(F)cc1 | -12.1% | – |
| Cc1cc(C2CCCCC2)n(O)c(=O)c1 | -14.9% [at 25.6 µM] | – |
| C=CCN(CC=C)CC(O)Cn1c2ccccc2c2ccccc21 (stereo unspecified) | – | 14.1 µM (active) |
| CCOC(=O)COc1ccc(/C=C/[N+](=O)[O-])c(OCC(=O)OCC)c1 | – | 7.94 µM (active) |
| CCCCSc1nnc(-c2ccc(C)cc2)n1C | 14.8% | – |
| Fc1ccccc1NC(=S)NCCc1ccccc1 | – | 7.94 µM (active) |
| CCN(CC)C(=O)C1=C(C)NC(=S)NC1c1cn(-c2ccccc2)nc1-c1ccc(Cl)cc1 (stereo unspecified) | -22.4% | – |
| CCOC(=O)c1[nH]c2cc3c(cc2c1NC(=O)CN1CCC2(CC1)OCCO2)OCO3 | -24.5% | – |
| CC(C)CNC(=O)c1ccc(COc2ccc(Cl)cc2Cl)o1 | – | 3.55 µM (active) |
| CCOC(=O)c1cnc(-c2ccccc2)nc1Oc1ccc(Cl)cc1 | 4.41% | – |
| O=C(NC(=S)N(Cc1ccccc1)Cc1ccccc1)c1ccccc1F | – | 0.891 µM (active) |
| Cc1sc(NC(=O)/C=C/c2ccc(C(C)C)cc2)c(C#N)c1C | 24.1% | – |
| COc1cccc(-c2nc(NCc3cccs3)c3ccccc3n2)c1 | -29.3% [at 2.29 µM] | – |
| CN(C)/C=C/C(=O)c1ccc(F)cc1 | -17.2% | – |
| CC(=O)OC[C@@H]1O[C@H](CCO/N=C\[C@@H](C)[C@H](OCc2ccccc2)C(C)C)C=C[C@@H]1OC(C)=O | -15.4% [at 11.4 µM] | – |
| CCC/C=C(\CCC)C(NC(=O)c1ccc(-c2ccccc2)cc1)c1ccc(C(=O)OC)cc1 (stereo unspecified) | -13.2% | – |
| N#C/C(=C\c1cccs1)C(=O)NCC1CCCO1 (stereo unspecified) | -24.7% | – |

| SMILES | activity, negative = inhibition | AC50 |
| --- | --- | --- |
| CSc1ccc(CNc2ccccc2)cc1 | – | 12.6 µM (active) |
| Cc1cc(C)n2nc(SCc3cc(=O)oc4ccc5ccccc5c34)nc2n1 | – | 8.91 µM (active) |
| COc1ccc([N+](=O)[O-])cc1COc1ccc2c(-c3ccccc3)cc(=O)oc2c1 | – | 7.08 µM (active) |
| CC(=O)N1CCC2(CCCN(c3ncccn3)C2)CC1 | -3.08% | – |
| COc1ccc(Oc2ncc3nc(-c4cc(F)cc(F)c4)c(=O)n(C)c3n2)cc1 | -7.05% | – |
| Cc1c(C(=O)Nc2nccs2)sc2nc(-c3cccs3)cc(C(F)(F)F)c12 | – | 3.16 µM (active) |
| O=C(O)C[C@H](Cc1ccc2c(c1)OCO2)C(=O)O | -23.6% [at 11.4 µM] | – |
| O=C(O)[C@H]1[C@H](C(=O)O)[C@H](C(=O)O)C[C@@H]1C(=O)O | 7.74% [at 11.4 µM] | – |
| Cc1cc(N(CN2CCCC2=O)C(=O)c2ccc(F)cc2)no1 | 20.9% | – |
| CCOC(=O)c1ccccc1Oc1c(F)c(F)nc(NCCO)c1F | – | 6.31 µM (active) |
| CS(=O)(=O)Nc1cccc(-c2ccc3ncnc(Nc4ccccc4)c3c2)c1 | -12.6% [at 2.29 µM] | – |
| CCOc1ccc(CCNC(=O)C2CC(=O)N(C3CCCC3)C2)cc1OCC (stereo unspecified) | -18.7% | – |
| Cc1ccc(C)c(S(=O)(=O)NC(C)C(=O)Nc2ccc(-c3nc4ccccc4s3)cc2)c1 (stereo unspecified) | 9.42% | – |
| C=CCOc1ccc(CNC(C)(C)CO)cc1OC | 7.21% | – |
| CCc1c2c(nc3cccc(OC)c13)OC(CC)C2 (stereo unspecified) | 0.447% | – |
| Cc1ccc(S(=O)(=O)N[C@H]2COC(=O)[C@H](C)COC(=O)[C@H](C)NC(=O)C/C=C\[C@H]2C)cc1 | 2.34% [at 11.4 µM] | – |
| CC(=O)N(O)CCCCCNC(=O)CCC(=O)N(O)CCCCCNC(=O)CCC(=O)N(O)CCCCCN | -3.39% [at 25.6 µM] | – |
| O=C(Cn1cnc2ccccc2c1=O)NCCC(=O)Nc1ccc2c(c1)OCCO2 | – | 6.31 µM (active) |
| Clc1ccccc1-c1nccc(NCCN2CCOCC2)n1 | 29.8% [at 2.29 µM] | – |
| CN(C)c1ccc(NC(=O)CSc2nc(N)c(C(=O)Nc3ccc(N(C)C)cc3)s2)cc1 | – | 2.82 µM (active) |
| Cc1csc(NC(=O)Cc2c[nH]c3ccccc23)n1 | – | 12.6 µM (active) |
| CN(C)S(=O)(=O)Oc1ccsc1C(=O)Nc1cccc(Cl)c1 | – | 8.91 µM (active) |
